In PubChem BioAssay (Tox21):
A number with no mark means an inactive call. Inconclusive results are not listed. A call without a number means that no potency is given here. Active and inactive are the calls of the source. Unless noted, the call rests on the fitted dose curve; in most records, active means well fitted curve in the direction sought with a large enough effect in the repeat runs; inconclusive means weak or mixed curves; inactive means no such curve, though single readings can be large; an effect the other way counts as inactive or inconclusive.

Columns and labels:
[1] = qHTS assay to identify small molecule agonists of the estrogen receptor alpha (ER-alpha) signaling pathway in the presence of an antagonist - cell viability counter screen (AID 1259386);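 further: cells exposed to compounds for 22 h at 37 °C before the viability read; nearly all actives have a fitted effect of over 30% in size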; further: potency means the concentration at half of the fitted maximal effect
In short: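 In this counter screen, compound effects on VM7Luc4E2 viability were tested in the presence of the antagonist ICI-182,780 at 10.0nM final. Compounds were dosed at 15 concentrations, exposure lasted 22hr, and the CellTiter-Fluor signal was read.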

[2] = biological target: Progesterone receptor (Homo sapiens) (UniProt P06401); assay: qHTS assay to identify small molecule agonists of the progesterone receptor (PR) signaling pathway (AID 1346784; calls by dose curve; further: nearly all actives have a fitted effect of over 30% in size)
Sequence of Progesterone receptor (Homo sapiens) (P06401 whole entry, looked up): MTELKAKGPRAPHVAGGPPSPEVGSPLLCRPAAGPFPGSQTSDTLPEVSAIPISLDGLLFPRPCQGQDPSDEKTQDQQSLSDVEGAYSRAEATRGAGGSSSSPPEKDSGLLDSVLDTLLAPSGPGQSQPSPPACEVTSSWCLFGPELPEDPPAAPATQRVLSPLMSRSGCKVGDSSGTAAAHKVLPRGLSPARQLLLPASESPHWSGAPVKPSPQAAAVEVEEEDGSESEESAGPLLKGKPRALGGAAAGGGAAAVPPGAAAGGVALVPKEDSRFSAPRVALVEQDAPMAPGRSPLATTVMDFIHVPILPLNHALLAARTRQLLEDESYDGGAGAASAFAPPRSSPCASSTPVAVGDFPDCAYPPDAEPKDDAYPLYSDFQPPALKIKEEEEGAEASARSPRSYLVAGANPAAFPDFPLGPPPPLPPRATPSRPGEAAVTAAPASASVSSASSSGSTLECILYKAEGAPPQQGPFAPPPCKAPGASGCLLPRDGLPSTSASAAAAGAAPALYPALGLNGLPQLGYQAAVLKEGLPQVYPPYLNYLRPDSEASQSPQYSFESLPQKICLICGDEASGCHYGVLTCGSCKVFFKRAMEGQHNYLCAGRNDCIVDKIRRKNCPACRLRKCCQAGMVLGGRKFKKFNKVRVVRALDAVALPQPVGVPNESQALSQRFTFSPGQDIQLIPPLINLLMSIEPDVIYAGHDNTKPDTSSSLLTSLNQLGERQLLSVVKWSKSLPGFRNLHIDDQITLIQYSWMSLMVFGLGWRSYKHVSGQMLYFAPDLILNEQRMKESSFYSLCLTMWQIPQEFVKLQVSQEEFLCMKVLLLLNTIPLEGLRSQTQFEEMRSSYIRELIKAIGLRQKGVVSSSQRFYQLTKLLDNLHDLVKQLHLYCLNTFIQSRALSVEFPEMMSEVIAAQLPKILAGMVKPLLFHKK
In short: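 HEK 293T PR-UAS-bla reporter cells, 2% charcoal-stripped FBS; 6 hr settle at 37C/5% CO2, compound (DMSO) 16 hr, LiveBLAzer B/G FRET substrate 2 hr RT, fluorescence intensity read.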

[3] = biological target: Progesterone receptor (Homo sapiens) (UniProt P06401); assay: qHTS assay to identify small molecule antagonists of the progesterone receptor (PR) signaling pathway (AID 1346795; active means well fitted inhibition curve with a large enough effect in the signal ratio in the repeat runs, not every such curve was filed as active; the % refers to the signal ratio; further: potency means the concentration at half of the fitted maximal effect)
In short: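 Beta-lactamase reporter, HEK293T PR-UAS-bla line; 2% charcoal-stripped FBS; 6 hr pre-incubation, 37C/5% CO2. Compound + R5020 1 nM final, 16 hr. LiveBLAzer B/G FRET substrate, 2 hr RT; fluorescence intensity read.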

[4] = qHTS assay to identify small molecule antagonists of the progesterone receptor (PR) signaling pathway - cell viability counter screen (AID 1346798); further: series mostly up to about 92 µM; nearly all actives have a fitted effect of over 50% in size
In short: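 Luminescence readout (CellTiter-Glo, 30 min, RT) of viability in PR-UAS-bla HEK293T cells exposed to compound and R5020 agonist for 16 hr at 37C, 5% CO2; run in the same wells as the beta-lactamase reporter read.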

[5] = qHTS assay to identify small molecule agonists of the progesterone receptor (PR) signaling pathway - cell viability counter screen (AID 1346799; calls by dose curve; further: nearly all actives have a fitted effect of over 45% in size)
In short: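 HEK293T PR-UAS-bla, 3,000 cells/well, 2% charcoal-stripped FBS; 6 h settle, compound 16 h at 37C/5% CO2; LiveBLAzer 2 h RT, then CellTiter-Glo 30 min RT, luminescence read.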

[6] = qHTS assay to identify small molecule antagonists of the TGF-beta/Smad signaling pathway - cell viability counter screen (AID 1346824); further: nearly all actives have a fitted effect of over 50% in size
In short: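 Cytotoxicity counter-screen run in the same wells as the beta-lactamase Smad reporter read: CellTiter-Glo luminescence after 30 min at room temperature. HEK 293T SBE-bla cells had 5 hr compound exposure at 37 C with TGF-beta1 (0.25 ng/mL stock).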

[7] = qHTS assay to identify small molecule agonists of the TGF-beta/Smad signaling pathway - cell viability counter screen (AID 1346829); further: top concentration of the series differs between compounds; nearly all actives have a fitted effect of over 45% in size
In short: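 Luminescence from CellTiter-Glo, read after a 30 min room-temperature incubation, gives cell viability of SBE-bla HEK 293T cells treated 5 hr with compounds at 37 C.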

[8] = qHTS assay to identify small molecule agonists of the TGF-beta/Smad signaling pathway (AID 1346859; active means well fitted activation curve with a large enough effect in the signal ratio in the repeat runs, not every such curve was filed as active; the % refers to the signal ratio; further: series mostly up to about 77 µM)
In short: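 Read-out: fluorescence at 460 and 530 nm (405 nm excitation) after a 2 hr room-temperature incubation with beta-lactamase FRET substrate. SBE-bla HEK 293T cells had been treated with test compounds for 5 hr at 37 C.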

[9] = Human pregnane X receptor (PXR) small molecule agonists, qHTS cell viability counter screen (AID 1346977); further: nearly all actives have a fitted effect of over 50% in size; further: potency means the concentration at half of the fitted maximal effect
In short: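 Fluorescence read-out (CellTiter-Fluor) of viability in PXR-Luc HepG2 cells, multiplexed with the luciferase agonist read. Compounds in DMSO added after 5hr plating; 24hr total exposure at 37C, 5% CO2.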

[10] = Caspase-3/7 induction in HepG2 cells by small molecules, qHTS assay (AID 1346978); further: nearly all actives have a fitted effect of over 15% in size
In short: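 Caspase-3/7 induction was measured by Caspase-Glo 3/7 luminescence (30 min, room temperature) after a 17 hr compound exposure of wild-type HepG2 cells seeded at 2,000 per well and pre-incubated 5 hr.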

[11] = Caspase-3/7 induction in CHO-K1 cells by small molecules, qHTS cell viability counter screen (AID 1346979); further: nearly all actives have a fitted effect of over 35% in size; further: potency means the concentration at half of the fitted maximal effect
In short: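 CHO-K1 wt, 1,500 cells/well; 5hr pre-incubation 37C/5% CO2; compound pin transfer (DMSO); 16hr exposure; CellTiter-Fluor added, 1hr, fluorescence read.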

[12] = Caspase-3/7 induction in CHO-K1 cells by small molecules, qHTS assay (AID 1346980); further: nearly all actives have a fitted effect of over 15% in size
In short: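 Luminescent Caspase-Glo 3/7 read (30min, room temperature) quantified apoptosis induction. Cells were wild-type CHO-K1, treated with compound for 17hr at 37 C and 5% CO2.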

[13] = Caspase-3/7 induction in HepG2 cells by small molecules, qHTS cell viability counter screen (AID 1346981); further: nearly all actives have a fitted effect of over 30% in size; further: potency means the concentration at half of the fitted maximal effect
In short: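 In this quantitative HTS counter screen, compounds delivered in DMSO were left on unmodified HepG2 cells for 16 hr at 37 C. Viability was then determined fluorometrically with CellTiter-Fluor, in parallel with caspase-3/7 induction in the same wells.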

[14] = biological target: Nuclear receptor subfamily 1 group I member 2 (Homo sapiens) (UniProt O75469); assay: Human pregnane X receptor (PXR) small molecule agonists, qHTS assay (AID 1346982); further: nearly all actives have a fitted effect of over 35% in size; further: potency means the concentration at half of the fitted maximal effect
Sequence of Nuclear receptor subfamily 1 group I member 2 (Homo sapiens) (O75469 whole entry, looked up): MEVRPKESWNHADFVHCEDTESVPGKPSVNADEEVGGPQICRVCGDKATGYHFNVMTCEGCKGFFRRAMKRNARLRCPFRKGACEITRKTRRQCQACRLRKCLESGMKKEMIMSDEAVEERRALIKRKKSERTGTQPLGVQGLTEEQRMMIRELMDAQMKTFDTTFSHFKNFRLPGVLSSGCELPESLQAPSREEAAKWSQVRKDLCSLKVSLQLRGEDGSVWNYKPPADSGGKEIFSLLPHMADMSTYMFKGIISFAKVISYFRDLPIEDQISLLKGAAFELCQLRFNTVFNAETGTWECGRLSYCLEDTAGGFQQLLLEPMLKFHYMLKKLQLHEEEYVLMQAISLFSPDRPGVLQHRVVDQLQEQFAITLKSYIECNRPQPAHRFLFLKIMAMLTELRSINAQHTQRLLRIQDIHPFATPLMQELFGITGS
In short: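 Reporter HepG2 cells expressing PXR-Luc are cultured in charcoal-stripped FBS (5%), treated with compounds for 24 hr at 37 C, and assayed by ONE-Glo luminescence after 30 min at room temperature.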

[15] = biological target: Cytochrome P450 2D6 (Homo sapiens) (UniProt P10635); assay: Cytochrome P450 Family 2 Subfamily D Member 6 (CYP2D6) small molecule antagonists: luciferase reporter qHTS assay (AID 1671196); further: nearly all actives have a fitted effect of over 50% in size; further: potency means the concentration at half of the fitted maximal effect
Sequence of Cytochrome P450 2D6 (Homo sapiens) (P10635 whole entry, looked up): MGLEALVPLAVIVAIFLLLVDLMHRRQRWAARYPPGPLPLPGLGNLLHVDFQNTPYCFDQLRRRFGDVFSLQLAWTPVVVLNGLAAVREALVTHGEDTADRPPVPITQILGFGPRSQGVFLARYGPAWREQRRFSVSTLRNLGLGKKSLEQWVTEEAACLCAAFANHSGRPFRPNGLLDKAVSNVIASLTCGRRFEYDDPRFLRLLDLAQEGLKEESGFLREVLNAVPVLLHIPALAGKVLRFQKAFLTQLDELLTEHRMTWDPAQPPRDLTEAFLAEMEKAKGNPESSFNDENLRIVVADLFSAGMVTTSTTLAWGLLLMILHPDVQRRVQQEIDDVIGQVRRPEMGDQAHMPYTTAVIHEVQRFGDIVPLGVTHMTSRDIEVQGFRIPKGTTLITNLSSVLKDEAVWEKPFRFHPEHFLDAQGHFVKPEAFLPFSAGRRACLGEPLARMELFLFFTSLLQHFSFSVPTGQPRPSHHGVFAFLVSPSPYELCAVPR
In short: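 Test chemicals meet CYP2D6 plus proluciferin substrate (10 min, RT); NADPH regenerating solution then drives turnover for 1 h. Detection reagent halts the reaction; luminescence measured after 20 min.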

[16] = biological target: Thyrotropin-releasing hormone receptor (Homo sapiens) (UniProt P34981); assay: qHTS assay to identify small molecule agonists of the thyrotropin-releasing hormone receptor (TRHR) signaling pathway (AID 1346891; calls by dose curve;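 further: HEK293 cells expressing TRHR with calcium dye readout; series mostly up to about 58 µM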)
Sequence of Thyrotropin-releasing hormone receptor (Homo sapiens) (P34981 whole entry, looked up): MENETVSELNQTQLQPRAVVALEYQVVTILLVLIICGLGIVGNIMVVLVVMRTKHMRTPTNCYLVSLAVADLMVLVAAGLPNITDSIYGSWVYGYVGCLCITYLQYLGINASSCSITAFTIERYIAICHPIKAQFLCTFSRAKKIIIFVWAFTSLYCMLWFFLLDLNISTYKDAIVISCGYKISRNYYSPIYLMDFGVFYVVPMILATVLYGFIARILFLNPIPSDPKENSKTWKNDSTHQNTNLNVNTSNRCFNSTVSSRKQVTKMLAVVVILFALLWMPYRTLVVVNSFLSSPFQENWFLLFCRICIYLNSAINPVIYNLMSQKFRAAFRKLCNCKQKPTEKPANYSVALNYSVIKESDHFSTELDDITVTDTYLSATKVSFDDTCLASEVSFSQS
In short: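 HEK293/TRHR cells, 1500 per well, 18 h 37 °C; Ca dye 2 h 37 °C; pin-tool compound addition (agonist mode); kinetic fluorescence 3 min, 1 s reads; 15 concentrations, triplicate.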

[17] = biological target: Thyrotropin-releasing hormone receptor (Homo sapiens) (UniProt P34981); assay: qHTS assay to identify small molecule antagonists of the thyrotropin-releasing hormone receptor (TRHR) signaling pathway (AID 1346877; active means well fitted inhibition curve with a large enough effect in the repeat runs, not every such curve was filed as active; further: series mostly up to about 51 µM)
In short: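 Kinetic fluorescence (3 min, 1 s resolution) following stimulation with TRH at 1 nM final; HEK293 cells bearing human TRHR; 5 min compound preincubation at RT; concentration-response over 15 points, triplicates.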

[18] = biological target: Nuclear receptor subfamily 1 group I member 2 (Homo sapiens) (UniProt O75469); assay: CYP3A4 induction through human pregnane X receptor (PXR) by small molecules, qHTS assay (AID 1346984); further: nearly all actives have a fitted effect of over 40% in size; further: potency means the concentration at half of the fitted maximal effect
In short: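 Induction measured in HepG2-based DPX-2 cells co-expressing human PXR and a CYP3A4 promoter-driven luciferase. After a 24-hour compound exposure, cells received CYP3A4 luciferin substrate at 3uM final for 3 hours, and light output was then recorded.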

[19] = biological target: Nuclear receptor subfamily 1 group I member 2 (Homo sapiens) (UniProt O75469); assay: Human pregnane X receptor (PXR) activation by small molecules, qHTS assay (AID 1346985); further: nearly all actives have a fitted effect of over 40% in size; further: potency means the concentration at half of the fitted maximal effect
In short: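 DPX-2 cells (HepG2 co-transfected with a PXR response element and a CYP3A4-promoter luciferase construct) were seeded at 2,000 per well, rested 5 hr at 37C, then exposed to DMSO-dissolved compounds for 24 hr. Activation was read as luciferase luminescence.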

[20] = biological target: Nuclear receptor subfamily 1 group I member 2 (Rattus norvegicus) (UniProt Q9R1A7); assay: Rat pregnane X receptor (rPXR) activation by small molecules, qHTS assay (AID 1346983); conditions: rPXR luciferase reporter cells, One-Glo luminescence, 24 h; max activation: stronger effect = higher value; further: nearly all actives have a fitted effect of over 20% in size
Sequence of Nuclear receptor subfamily 1 group I member 2 (Rattus norvegicus) (Q9R1A7 whole entry, looked up): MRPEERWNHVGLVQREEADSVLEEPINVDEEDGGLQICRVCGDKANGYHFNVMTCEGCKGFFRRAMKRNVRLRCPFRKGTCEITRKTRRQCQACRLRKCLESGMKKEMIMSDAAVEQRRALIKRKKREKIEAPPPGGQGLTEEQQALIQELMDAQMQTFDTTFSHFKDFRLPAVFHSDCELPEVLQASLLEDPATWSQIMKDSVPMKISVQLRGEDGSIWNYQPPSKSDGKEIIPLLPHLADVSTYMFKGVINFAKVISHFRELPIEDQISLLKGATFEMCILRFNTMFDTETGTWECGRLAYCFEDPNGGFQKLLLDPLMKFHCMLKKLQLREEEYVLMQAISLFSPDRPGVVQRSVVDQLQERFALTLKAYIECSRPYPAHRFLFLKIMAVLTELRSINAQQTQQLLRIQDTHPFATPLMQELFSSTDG
In short: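 Luminescent readout (One-Glo luciferase, 30 min room temperature) followed 24 hr compound treatment at 37 C of rPXR cells plated 2,000 per well and preincubated 5hr; qHTS format with compounds delivered in DMSO.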

Row | SMILES | Potency [1] | Potency [2] | Potency [3] | Potency [4] | Potency [5] | outcome [6] | outcome [7] | outcome [8] | Potency [9] | Potency [10] | Potency [11] | outcome [12] | Potency [13] | Potency [14] | Potency [15] | Potency [16] | outcome [17] | Potency [18] | Potency [19] | max activation [20]
1 | C/C(=N/NC(=O)c1ccncc1)C(=O)O | inactive | inactive | inactive | inactive | inactive | inactive | inactive | inactive | inactive | inactive | inactive | inactive | inactive | inactive | inactive |  |  |  |  | 
2 | CNC(=O)N(c1ccccc1)c1ccccc1 | inactive | inactive | inactive | inactive | inactive | inactive | inactive | inactive | inactive | inactive | 43.5 µM (active) | inactive | inactive |  | 35.7 µM (active) | inactive |  |  |  | 
3 | COc1cc2c(cc1OC)-c1cc(=Nc3c(C)cc(C)cc3C)n(C)c(=O)n1CC2 | inactive | inactive | 26.6 µM (active) |  |  | inactive | inactive | inactive | inactive | inactive | 29.8 µM (active) | inactive |  | 9.44 µM (active) | 13.8 µM (active) | inactive | inactive | inactive | 6.31 µM (active) | 
4 | O=C(Nc1ccc([N+](=O)[O-])cc1)Nc1ccc([N+](=O)[O-])cc1 | inactive | inactive | inactive |  |  | inactive | inactive | inactive | inactive | inactive | inactive | inactive | inactive | inactive | inactive | inactive | inactive | inactive | inactive | 
5 | N#C/C(=C1\SCC(c2ccccc2Cl)S1)n1ccnc1 (stereo not drawn) | inactive | inactive | 23.7 µM (active) |  |  | inactive | inactive | inactive | inactive | inactive | inactive | inactive | inactive | 26.6 µM (active) | 2.19 µM (active) | inactive | inactive | inactive | 14.1 µM (active) | 
6 | CC(=O)N(c1onc(C)c1C)S(=O)(=O)c1ccc(N)cc1 | inactive | inactive |  | inactive | inactive | inactive | inactive | inactive | inactive | inactive | inactive | inactive | inactive | inactive | inactive |  |  |  |  | 
7 | CC(C)(C)CC(C)(C)c1ccc(OCCO)cc1 | 34.2 µM (active) | inactive | 48.3 µM (active) |  |  | inactive | inactive | inactive | 27.1 µM (active) |  | 54.2 µM (active) | inactive | 48.3 µM (active) |  | inactive | inactive |  | 3.55 µM (active) | inactive | -7.23%
8 | Cc1cc(O)c2c(O)c3c(O)cccc3cc2c1 | inactive | inactive | inactive | inactive |  | inactive | inactive | inactive | inactive | inactive |  | inactive | inactive | 11.9 µM (active) | inactive | inactive |  |  |  | 
